# Mtb bLac sens: beta-lactam sensitization of Mtb H37Rv; M. tuberculosis H37Rv growth with meropenem, percent inhibition; inhibition, % at 25 µM; 330,000 tested, 0.27% active; AID 434955; call rule not given here;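 further: growth measured after seven days incubation then overnight dye step; 0% = bacteria only wells and 100% = bacteria with antibiotic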
# Rv3671c inh: inhibitors of M. tuberculosis serine protease Rv3671c; inhibition, % at 5.96 µM; 320,000 tested, 0.048% active; in the data active means inhibition above about 38%;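 further: extracellular domain of Rv3671c used as enzyme; 0% = enzyme with DMSO and 100% = no enzyme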
# RecA intein inh: Mtb RecA intein splicing inhibition | cell-free RecA intein splicing, fluorescence | 290,000 tested, 0.75% active | inhibition, % (test concentration not listed); in the data active means inhibition above about 30%;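 further: 0% = vehicle wells and 100% = reference inhibitor control wells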
# UGM FP inh: Mtb UDP-galactopyranose mutase inhibition. purified UGM, fluorescence polarization probe displacement. 320,000 tested, 0.06% active. inhibition, % at 10 µM. AID 504406. P9WIQ1; in the data active means inhibition above about 10%, passing the limit was not always enough
# Target sequence (P9WIQ1 whole entry, looked up): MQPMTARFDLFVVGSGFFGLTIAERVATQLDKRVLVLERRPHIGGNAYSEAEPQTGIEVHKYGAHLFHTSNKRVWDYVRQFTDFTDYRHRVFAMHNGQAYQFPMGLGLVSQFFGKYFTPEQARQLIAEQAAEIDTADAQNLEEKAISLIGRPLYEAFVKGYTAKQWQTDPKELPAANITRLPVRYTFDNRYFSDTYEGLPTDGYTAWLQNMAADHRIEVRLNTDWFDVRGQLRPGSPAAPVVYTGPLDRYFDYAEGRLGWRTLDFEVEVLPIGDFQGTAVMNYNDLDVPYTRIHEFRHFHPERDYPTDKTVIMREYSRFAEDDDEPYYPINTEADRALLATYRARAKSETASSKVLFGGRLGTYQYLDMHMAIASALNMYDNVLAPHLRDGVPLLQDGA
# GDH-TPI counter-1: inhibits GDH-TPI coupling enzymes, artifact for Mtb FBA screen. GDH-TPI coupled enzyme counterscreen, NADH absorbance. inhibition, % at 4.8 µM. 360,000 tested, 1.2% active. AID 588335; in the data active means inhibition above about 30%;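 further: 0% = DMSO wells and 100% = wells lacking the enzyme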
# FBA Mtb inh: Mtb fructose-bisphosphate aldolase inhibition. 360,000 tested, 2.3% active. P9WQA3. AID 588726. inhibition, % at 1 µM. purified M. tuberculosis FBA, fluorescence read-out;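 further: 0% = vehicle and 100% = reference inhibitor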
# Mtb FBA confirm: Mtb FBA inhibition, confirmed | shares compounds with FBA Mtb inh | 5,600 tested, 78% active | purified M. tuberculosis FBA, fluorescence read-out | inhibition, % at 1 µM | AID 651616;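 further: 0% = vehicle wells and 100% = reference inhibitor wells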
# GDH-TPI counter-2: inhibits GDH-TPI coupling enzymes, flagging Mtb FBA hits; inhibition, % at 1 µM; GDH-TPI coupled enzyme counterscreen, fluorescence; 5,600 tested, 81% active; shares compounds with FBA Mtb inh; in the data active means inhibition above about 10%
# Numbers without * were called inactive; i = inactive; ? = inconclusive; . = no result given; + = active, no number. Shown are actives, neighbours in structure and some others; about 4% of the full set was active somewhere. Unless noted, no stated cut-off is given here; in the data, active means inhibition above about 27%; inactive means the rest.
SMILES,Mtb bLac sens,Rv3671c inh,RecA intein inh,UGM FP inh,GDH-TPI counter-1,FBA Mtb inh,Mtb FBA confirm,GDH-TPI counter-2
COc1ccc(C2=CCN3CCCCC3C2)c(-c2ccc(OC)c(OC)c2)c1 (configuration not stated),9,2,.,-1,1,0,.,.
Cc1ccc(C)c(CC(=O)N2CCCCC2c2cc(C(=O)Nc3cccc(C#N)c3)no2)c1 (configuration not stated),.,.,.,.,3,0,.,.
N=c1oc2cc(O)ccc2cc1C(=O)Nc1ccc(Cl)cc1,93,7,i,-1,10,103*,+,+
CC(=O)Nc1cccc(-c2ccnc3c2CC(C)(C(=O)NCC2CC2)O3)c1 (configuration not stated),.,.,.,.,2,3,.,.
CN1CCN(S(=O)(=O)c2cccc(C(=O)NCc3ccc(Cl)cc3)c2)CC1,-10,0,0,-1,-6,64*,48*,44*
Cc1cccc(-c2cc(NCCc3cccnc3)n3nccc3n2)c1,.,.,.,.,4,32*,46*,35*
CCOC(=O)c1cn2nc(Oc3ccc(C(=O)OC)cc3)ccc2n1,-6,-2,4,3,10,100*,+,+
Cc1ccc(C)c(S(=O)(=O)NCC(c2ccco2)N2CCc3ccccc3C2)c1 (configuration not stated),-10,-7,13,3,3,74*,81*,74*
O=C(O)c1cc(-c2ccc(/C=N/Nc3ccc([N+](=O)[O-])cn3)o2)ccc1Cl,.,.,.,.,4,-5,.,.
CCOC(=O)NN1C(=O)c2ccccc2NC12CCCC2,18,3,-9,0,5,59*,163*,139*
CCOc1ccc(C(=O)NCC(=O)OCc2csc(-c3ccccc3)n2)cc1,5,-13,1,6,8,29*,194*,166*
CCN(CC)C(=O)Cn1cc(S(=O)(=O)CC(=O)NC2CCCCC2)c2ccccc21,-11,-6,0,?,-10,33*,99*,83*
CC1(C(=O)N(CC(=O)NC2CCCC2)Cc2ccc(Cl)cc2)CC(=O)N=C2C=CC=CN21 (configuration not stated),-5,0,0,-2,10,89*,+,+
O=C(OCC(=O)c1ccc[nH]1)c1ccccc1,0,-10,0,3,-8,0,.,.
O=c1cc(-c2ccco2)oc2c1ccc1ccccc12,43,-3,-1,3,21,49*,+,+
O=C(COC(=O)Cn1cnc2ccccc21)NCCc1ccc(Cl)cc1,-2,-7,0,-1,-3,56*,46*,36*
Cc1cccc(C(=O)NC2CCCCCCC2)c1,-3,7,2,0,-1,0,.,.
CC(=O)c1ccc(NC(=O)CN2C(=O)/C(=C/C=C/c3ccccc3)SC2=S)cc1,35,-48,0,1,13,-4,.,.
CCOc1ccc(N(CC(=O)Nc2ccc(OC)cc2)C2=NC3CS(=O)(=O)CC3S2)cc1 (configuration not stated),0,-4,1,1,-14,-4,.,.
COc1ccc(NC2CCCN(Cc3cccc4cnccc34)C2)cc1 (configuration not stated),2,2,-2,-1,15,2,.,.
O=C(CSc1ccc(-c2cccnc2)nn1)Nc1ccc(F)cc1,-4,-11,0,-2,1,2,.,.
O=C1CC(C(=O)Nc2ccccc2)C2(CCCCC2)O1 (configuration not stated),-8,-1,1,-1,2,50*,3,-4
Cc1cc(C)c2nc(-c3ccccn3)cc(C(=O)NCc3ccc(S(N)(=O)=O)cc3)c2c1,-6,-8,.,0,6,50*,8,0
COCCNC(=O)/C(C#N)=C/c1ccc(OC(=O)c2cccs2)c(OC)c1,.,.,26,.,16,1,.,.
COc1cc(/C=N/Nc2nc3ccccc3[nH]c2=O)ccc1O,3,-7,-3,-1,9,0,.,.
SMILES,Mtb bLac sens,Rv3671c inh,RecA intein inh,UGM FP inh,GDH-TPI counter-1,FBA Mtb inh,Mtb FBA confirm,GDH-TPI counter-2
CC1(C)Cc2c(C#N)c(NCCCO)nc(-c3ccccc3)c2CO1,-3,0,-2,1,0,13,.,.
O=C(NC(Cc1ccc(O)cc1)C(=O)O)c1ccc2c(c1)OCO2 (configuration not stated),-5,3,.,-2,12,3,.,.
COC(=O)C1=CN(c2ccc(Cl)cc2)C=C(C(=O)OC)C1c1ccc([N+](=O)[O-])cc1,3,.,-2,-6,2,-1,.,.
Cc1ccc(CN(C)C(=O)CSc2nnc3n2CCCCC3)c(C)c1,1,1,.,1,18,3,.,.
COCCN1C(=O)Cc2c1nc(N)c1c(N)nc(N3CCN(c4ccc(F)cc4)CC3)c(C#N)c21,3,7,-2,-1,13,8,.,.
COc1cc2[nH]c(C(=O)NCC3CCCO3)cc2c(OC)c1OC (configuration not stated),2,-1,-4,-1,3,32*,+,+
CCOc1ccc(C(=O)NCC(=O)OCCN2C(=O)c3ccccc3C2=O)cc1OCC,4,-4,.,3,-4,-1,.,.
Cc1c(Cc2ccccc2)c(=O)oc2c(C)c(OC(C)C(=O)N[C@@H](Cc3ccccc3)C(=O)O)ccc12 (some centres not stated),-8,-3,6,0,10,68*,191*,160*
O=C(CS(=O)(=O)c1ccccc1)c1cc2cc(F)ccc2oc1=O,2,4,0,2,-6,62*,6,-5
CCOC(=O)c1cc(C#N)c(SCC(=O)O)[nH]c1=O,1,10,1,9,17,43*,32*,22*
COc1cc(C)ccc1S(=O)(=O)NC(=O)C1(C)CCN1C(=O)Cc1ccccc1Cl (configuration not stated),.,.,.,.,8,4,.,.
CCCCn1c(NC(=O)c2ccccc2Cl)c(C#N)c2nc3ccccc3nc21,?,-213,27,1,4,26,.,.
Cc1cc(=O)oc2c(C)c(OC(C)C(=O)NCCCn3ccnc3)ccc12 (configuration not stated),9,9,1,-1,7,16,.,.
Cc1cc(C)c2c(n1)nn1c(C)c(CCC(=O)NCc3ccco3)c(C)nc21,1,3,-3,-1,2,30*,71*,48*
O=c1oc2ccc3ccccc3c2cc1-c1nnc(-c2ccccc2)o1,96,7,-366,-2,1,51*,39*,32*
CCCCNC(=O)C1CCN(S(=O)(=O)c2c(C)noc2/C=C\c2ccc(OC)cc2)CC1,-1,-7,-3,2,19,6,.,.
Cc1cc2nnc(SC(C)C#N)n2c2ccccc12 (configuration not stated),-13,-1,0,3,10,3,.,.
